In PubChem BioAssay AID1159580 (chemical genetic matrix, 2015):
About 2,000 (36%) of roughly 5,500 compounds were called active. Not shown: some 18% with an inconclusive outcome. No stated cut-off is given here; in the data, active means normalized growth mostly below about 0.91 (no sharp cut-off); inconclusive means no clear call, values can overlap the other calls; inactive means mostly above about 0.92. Some of the results follow.

Test: chemical genetic growth profiling, strain panel (AID 1159580);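 further: tested at 20 µM; growth read once vehicle control cultures reached saturation at 30 °C; 1 = growth at the plate median or of vehicle wells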
Details: S. cerevisiae deletion strains, growth OD

Measured: normalized growth

CC(=O)NC(CS)C(=O)O (stereo not given)
inactive: locus YAL040C, strain CLN3, stronger effect = lower value 0.975 | locus YCL061C, strain MRC1 (second series), stronger effect = lower value 0.993 | locus YDR363W, strain ESC2, stronger effect = lower value 1.03 | locus YER002W, strain NOP16, stronger effect = lower value 0.994 | locus YGR229C, strain SMI1, stronger effect = lower value 1.02 | locus YMR263W, strain SAP30, stronger effect = lower value 0.988 | locus YNL153C, strain GIM3, stronger effect = lower value 0.979 | locus YNL175C, strain NOP13, stronger effect = lower value 0.974 | locus YNL197C, strain WHI3, stronger effect = lower value 0.988 | locus YNL224C, strain SQS1, stronger effect = lower value 0.983 | locus YOR083W, strain WHI5 (second series), stronger effect = lower value 0.996

Cc1ncc(CO)c(CO)c1O
inactive: locus YAL021C, strain ccr4, stronger effect = lower value 1.02 | locus YAL026C, strain drs2, stronger effect = lower value 1.02 | locus YAL030W, strain snc1, stronger effect = lower value 1.03 | locus YBL061C, strain skt5, stronger effect = lower value 1.02 | locus YBR009C, strain hhf1, stronger effect = lower value 1.01 | locus YBR023C, strain chs3, stronger effect = lower value 1.03 | locus YBR171W, strain sec66, stronger effect = lower value 1.04 | locus YBR231C, strain swc5, stronger effect = lower value 1.02 | locus YBR279W, strain paf1, stronger effect = lower value 1.01 | locus YCL011C, strain gbp2, stronger effect = lower value 1.02 | locus YCL016C, strain dcc1, stronger effect = lower value 1.01 | locus YCL069W, strain vba3, stronger effect = lower value 1.04 | locus YCR088W, strain abp1, stronger effect = lower value 1.01 | locus YDL005C, strain med2, stronger effect = lower value 1.03 | locus YDL040C, strain nat1, stronger effect = lower value 1.02 | locus YDR001C, strain nth1, stronger effect = lower value 1.03 | locus YDR069C, strain doa4, stronger effect = lower value 1.03 | locus YDR137W, strain rgp1, stronger effect = lower value 1.03 | locus YDR159W, strain sac3, stronger effect = lower value 1 | locus YDR195W, strain ref2 1.03 | locus YDR297W, strain sur2, stronger effect = lower value 1.03 | locus YDR334W, strain swr1, stronger effect = lower value 1.03 | locus YDR335W, strain msn5, stronger effect = lower value 1.02 | locus YDR392W, strain spt3, stronger effect = lower value 1.01 | locus YEL003W, strain gim4, stronger effect = lower value 1.02 | locus YEL037C, strain rad23, stronger effect = lower value 1.02 | locus YEL061C, strain CIN8 (second series), stronger effect = lower value 1.02 | locus YER015W, strain faa2, stronger effect = lower value 1.03 | locus YER016W, strain bim1, stronger effect = lower value 1 | locus YER111C, strain swi4, stronger effect = lower value 1.02 | locus YER155C, strain BEM2 (second series), stronger effect = lower value 1.07 | locus YFR010W, strain ubp6, stronger effect = lower value 1.02 | locus YGL167C, strain pmr1, stronger effect = lower value 1.03 | locus YGL173C, strain kem1, stronger effect = lower value 1.04 | locus YGL227W, strain vid30, stronger effect = lower value 1.02 | locus YGL240W, strain doc1, stronger effect = lower value 1.01 | locus YGL253W, strain hxk2, stronger effect = lower value 1.03 | locus YHR013C, strain ard1, stronger effect = lower value 1.03 | locus YHR027C, strain rpn1, stronger effect = lower value 1.02 | locus YHR030C, strain SLT2, stronger effect = lower value 0.956 | locus YHR079C, strain IRE1, stronger effect = lower value 0.98 | locus YHR142W, strain chs7, stronger effect = lower value 1.02 | locus YJL092W, strain hpr5, stronger effect = lower value 1.01 | locus YJL095W, strain BCK1 (second series), stronger effect = lower value 1.02 | locus YJL095W, strain BCK1, stronger effect = lower value 0.973 | locus YJL115W, strain asf1, stronger effect = lower value 1.03 | locus YJL129C, strain trk1, stronger effect = lower value 1.04 | locus YJL154C, strain vps35, stronger effect = lower value 1.03 | locus YJL164C, strain tpk1, stronger effect = lower value 1.01 | locus YJL166W, strain qcr8, stronger effect = lower value 1.02 | locus YJL187C, strain SWE1, stronger effect = lower value 1.03 | locus YJR066W, strain TOR1, stronger effect = lower value 0.911 | locus YKL160W, strain elf1, stronger effect = lower value 1.01 | locus YKR026C, strain gcn3, stronger effect = lower value 1.02 | locus YKR091W, strain srl3, stronger effect = lower value 1.02 | locus YLL001W, strain dnm1, stronger effect = lower value 0.999 | locus YLL026W, stronger effect = lower value 1.02 | locus YLL041C, strain sdh2, stronger effect = lower value 1.02 | locus YLR027C, strain aat2, stronger effect = lower value 1.01 | locus YLR113W, strain HOG1, stronger effect = lower value 0.962 | locus YLR221C, strain rsa3, stronger effect = lower value 1 | locus YLR258W, strain gsy2, stronger effect = lower value 1.02 | locus YLR262C, strain YPT6 (second series), stronger effect = lower value 1.04 | locus YLR320W, strain mms22, stronger effect = lower value 1.04 | locus YLR342W, strain FKS1, stronger effect = lower value 1.02 | locus YLR357W, strain rsc2, stronger effect = lower value 1 | locus YLR370C, strain arc18, stronger effect = lower value 1.03 | locus YLR384C, strain iki3, stronger effect = lower value 1.02 | locus YML120C, strain ndi1, stronger effect = lower value 1.02 | locus YMR058W, strain fet3, stronger effect = lower value 1.02 | locus YMR125W, strain sto1, stronger effect = lower value 1.01 | locus YMR129W, stronger effect = lower value 1.02 | locus YMR205C, strain PFK2, stronger effect = lower value 1.05 | locus YMR231W, strain pep5, stronger effect = lower value 1.03 | locus YNL071W, strain lat1, stronger effect = lower value 1.02 | locus YNL183C, strain NPR1, stronger effect = lower value 0.927 | locus YNL209W, strain ssb2, stronger effect = lower value 1.03 | locus YNL248C, strain rpa49, stronger effect = lower value 1.03 | locus YNL322C, strain KRE1 (second series), stronger effect = lower value 1.04 | locus YNR049C, strain mso1, stronger effect = lower value 1.03 | locus YOR001W, strain rrp6, stronger effect = lower value 1.03 | locus YOR070C, strain gyp1, stronger effect = lower value 1.03 | locus YOR080W, strain dia2, stronger effect = lower value 1.04 | locus YOR083W, strain WHI5, stronger effect = lower value 0.975 | locus YOR106W, strain vam3, stronger effect = lower value 1.03 | locus YOR231W, strain MKK1, stronger effect = lower value 0.957 | locus YOR265W, strain rbl2, stronger effect = lower value 1.03 | locus YOR270C, strain vph1, stronger effect = lower value 1.08 | locus YOR290C, strain snf2, stronger effect = lower value 1.02 | locus YPL051W, strain arl3, stronger effect = lower value 1.02 | locus YPL078C, strain atp4, stronger effect = lower value 1.02 | locus YPL106C, strain sse1, stronger effect = lower value 1.04 | locus YPL240C, strain hsp82, stronger effect = lower value 1.04 | locus YPL256C, strain CLN2, stronger effect = lower value 0.975
